Counter-ions that a name gives are not always drawn. ± gives the standard deviation of the averaged measurements. The campaign covered roughly 1,000 compounds. About 15 (2%) showed an effect of 50% or more. This is one part of a sample in which strong results are shown more often than they occur.
test system: HFF; assay: uninfected host cell viability relative to vehicle control; higher = less host cell toxicity; conditions: 5 µM; 72 h; oxygen 21 %

| SMILES | uninfected host cell viability [%] |
| --- | --- |
| CCN(CC)CCOc1ccc(Cc2ccccc2)cc1 [DPPE fumarate] | 86.65 ± 0.8 |
| O=C(/C=C/c1ccc(O)c(O)c1)O[C@H](Cc1ccc(O)c(O)c1)C(=O)O [Rosmarinic acid] | 80.3 ± 1 |
| O=c1ncccn1[C@@H]1O[C@H](CO)[C@@H](O)[C@H]1O [Zebularine] | 90.802 ± 0.032 |
| CCCCCCCCCCCCCCCC(=O)O[C@H](CC(=O)O)C[N+](C)(C)C (racemic) [(±)-Palmitoylcarnitine chloride] | 89.8 ± 4.6 |
| O=C(Nc1ccccc1)N[C@@H]1C[C@@H](C(=O)O)Nc2cc(Cl)cc(Cl)c21 | 87.6 ± 1.1 |
| CN1CCC(Nc2ncc3ncnc(Nc4ccc(F)c(Cl)c4)c3n2)CC1 [BIBX 1382 dihydrochloride] | 80.7 ± 2.1 |
| CN(CC[C@@H](Oc1ccc(-c2ccccc2)cc1)c1ccc(F)cc1)CC(=O)O [ALX 5407 hydrochloride] | 89.7 ± 7.4 |
| CCCCCCNC(=O)Nc1ccc(S(=O)(=O)Nc2ccc(CCNC[C@H](O)COc3ccc(O)cc3)cc2)cc1 | 83.4 ± 2.5 |
| Cc1ccc(/C=C2\CNC/C(=C\c3ccc(C)cc3)C2=O)cc1 | 34.4 ± 5.5 |
| O=C(O)c1ccc(C=C2SC(=S)N(c3cccc(C(F)(F)F)c3)C2=O)cc1 | 87.8 ± 0.91 |
| Oc1nc(-c2ccc(C(F)(F)F)cc2)nc2c1CSCC2 | 83.2 ± 2.4 |
| CC[C@]1(O)C[C@H]2CN(CCc3c([nH]c4ccccc34)[C@@](C(=O)OC)(c3cc4c(cc3OC)N(C=O)[C@H]3[C@@](O)(C(=O)OC)[C@H](OC(C)=O)[C@]5(CC)C=CCN6CC[C@]43[C@@H]65)C2)C1 [Vincristine sulfate] | 68 ± 2.9 |
| O=C1NN(C(=O)Nc2ccc(Br)cc2)[C@@H](c2ccccc2)[C@@H]1c1ccccc1 | 91.67 ± 0.67 |
| CC1Nc2ccc(Cl)cc2S(=O)(=O)N1 (configuration not stated) | 95.27 ± 0.86 |
| CCc1c2c(nc3ccc(O)cc13)-c1cc3c(c(=O)n1C2)COC(=O)[C@]3(O)CC | 77.3 ± 8.2 |
| Cc1ccc(NC2=CC(=O)c3sc(C)nc3C2=O)cc1 [Ryuvidine] | 16.8 ± 0.66 |
| O=C(Nc1ccccc1)C12CC1C(=NO)c1ccccc1O2 (configuration not stated) | 96.71 ± 0.12 |
| Cc1cc2nc3c(=O)[nH]c(=O)nc-3n(C)c2cc1C=O | 94 ± 2 |
| Nc1nc(-c2ccc(Cl)c(Cl)c2)c(-c2ccncc2)s1 [CGH 2466 dihydrochloride] | 87.4 ± 1.5 |
| CC(Oc1ccc(O)cc1)(P(=O)(O)O)P(=O)(O)O | 95.3 ± 1.8 |
| O=C(/C=C/c1ccccc1)NC(NC(=S)Nc1cccc2cccnc12)C(Cl)(Cl)Cl (stereo not drawn) [Salubrinal] | 84.55 ± 0.26 |
| COCCOC(=O)C1=C(C)NC(C)=C(C(=O)OC/C=C/c2ccccc2)C1c1cccc([N+](=O)[O-])c1 (configuration not stated) [Cilnidipine] | 85.8 ± 2.8 |

| SMILES | uninfected host cell viability [%] |
| --- | --- |
| N=C(CC(O)COc1ccccc1-c1ccccc1)N1CCCCC1 (configuration not stated) | 89.4 ± 2.9 |
| NC(=O)N/N=C/c1ccc(Oc2ccc(F)cc2)cc1 | 87.6 ± 3.6 |
| COc1cc2c(Nc3ccc(NC(=O)c4ccccc4)cc3)ncnc2cc1OCCCN1CCOCC1 | 64.74 ± 0.56 |
| C[C@H](NC[C@H](O)CP(=O)(O)CC1CCCCC1)c1ccc(Cl)c(Cl)c1 | 84.83 ± 0.31 |
| CN1c2cc3c(cc2N=C(c2ccc(C(=O)O)cc2)c2ccccc21)C(C)(C)CCC3(C)C | 100 ± 8.6 |
| Clc1cccc(Nc2nnc(-c3ccccc3)c3ccccc23)c1 | 85.8 ± 0.91 |
| CN(C)C(=O)C(=O)c1cn(C)c2cc(Cl)c(C(=O)N3CCC(Cc4ccc(F)cc4)CC3)cc12 | 88.4 ± 2.3 |
| COC(=O)C1=C(C)NC(C)=C(C(=O)OCCCN2CCC(c3ccccc3)(c3ccccc3)CC2)[C@H]1c1cccc([N+](=O)[O-])c1 [(S)-(+)-Niguldipine hydrochloride] | 76.95 ± 0.17 |
| COc1ccc(Cl)cc1NC(=O)Nc1cc(C)nc2ccccc12 | 70.73 ± 0.28 |
| Cc1ccccc1N1CCN(S(=O)(=O)C[C@]23CC[C@H](C[C@@H]2NC(=O)[C@@H](N)CCS(C)(=O)=O)C3(C)C)CC1 [L-368,899 hydrochloride] | 87.07 ± 0.83 |
| O=c1[nH]ccc2c(S(=O)(=O)N3CCCNCC3)cccc12 [HA 1100 hydrochloride] | 90 ± 3.1 |
| COc1ccc(-n2[nH]c3c4c(ncc3c2=O)CCCCC4)cc1 | 92.03 ± 0.15 |
| O=C(O)c1ccc(-c2c[nH]c3ncc(-c4ccccc4)cc23)cc1C1CCCC1 | 109 ± 2.2 |
| OC(CCCN1CCN(c2ncc(F)cn2)CC1)c1ccc(F)cc1 (configuration not stated) | 110 ± 17 |
| CC1(C)CCC(C)(C)c2cc(C3(c4ccc(C(=O)O)cc4)OCCO3)ccc21 | 93.1 ± 2.3 |
| O=C1CC2(CCCC2)CC(=O)N1CCNCC1COc2ccccc2O1 (configuration not stated) | 85.64 ± 0.64 |
| CC(=O)OCCNC(=O)c1cccnc1 [N-[2-(Acetoxy)ethyl]-3-pyridinecarboxamide] | 82.8 ± 3.4 |
| CCOc1cc(CC(=O)N[C@@H](CC(C)C)c2ccccc2N2CCCCC2)ccc1C(=O)O [Repaglinide] | 93.7 ± 2.1 |
| COc1ccccc1C1(O)CCN(CCCn2c3ccccc3c3ccccc32)CC1 [NNC 05-2090 hydrochloride] | 81.9 ± 1.6 |
| N[C@@H](Cc1cc(CP(=O)(O)O)cc(-c2ccccc2Cl)c1)C(=O)O | 88.9 ± 6 |
| Nc1nc2c(ccc3ccccc32)s1 | 77.6 ± 1.3 |
| OC(CN1CCC(Cc2ccc(F)cc2)CC1)c1ccc(Cl)cc1 (configuration not stated) [Eliprodil] | 88.9 ± 1.1 |

| SMILES | uninfected host cell viability [%] |
| --- | --- |
| CCCCCCCCc1ccc(-c2ccc(C(=O)O)cc2)cc1 | 85.5 ± 5 |
| O=[N+]([O-])c1cc(Cl)ccc1S(=O)(=O)N1CCN(Cc2ccccc2)CC1 | 98.8 ± 3.2 |
| N[C@@H](CSS(=O)(=O)O)C(=O)O [S-Sulfo-L-cysteine sodium salt] | 99.5 ± 1.1 |
| CC[C@H](CO)Nc1nc(Nc2cccc(-c3ccccn3)c2)c2ncn(C(C)C)c2n1 [(R)-DRF053 dihydrochloride] | 84.1 ± 1.9 |
| C[C@@H](CN1CCC(n2c(=O)[nH]c3cc(Cl)ccc32)CC1)NC(=O)c1ccc2ccccc2c1 | 94.4 ± 5.7 |
| CCOc1ccc(Nc2nc(-c3c(C)nc4ccccn34)cs2)cc1 | 73.8 ± 2.5 |
| CCCn1c(=O)[nH]c2nc(-c3ccc(S(=O)(=O)O)cc3)[nH]c2c1=O | 86.34 ± 0.58 |
| O=C1c2ccccc2S(=O)(=O)N1CCCCN1CCN(c2ncccn2)CC1 [Ipsapirone] | 87.04 ± 0.35 |
| O=c1cc(N2CCOCC2)oc2c1ccc1ccccc12 | 82.9 ± 0.9 |
| Cn1cc(/C=C2\C(=O)Nc3cccnc32)c2ccccc21 | 67.8 ± 1.2 |
| O=C(O)c1c(Sc2ccccc2)c2cc(Cl)ccc2n1Cc1ccc(Cl)cc1 | 93.9 ± 8.2 |
| O=c1cc(N2CCNCC2)oc2c(-c3ccccc3)cccc12 | 87.4 ± 1.8 |
| COC(=O)c1sccc1S(=O)(=O)Nc1ccc(Nc2ccccc2)cc1OC | 77.8 ± 0.79 |
| CCS(=O)(=O)N(C)[C@H]1c2cc(C#N)ccc2OC(C)(C)[C@@H]1O (racemic) [Chromanol 293B] | 91.3 ± 6.7 |
| COc1cc(CNC(=O)CCCC/C=C/C(C)C)ccc1O [(E)-Capsaicin] | 88.13 ± 0.59 |
| O=C1C(Cl)=C(NCCN2CCOCC2)C(=O)c2ncccc21 | 34.44 ± 0.16 |
| CCN(CC)c1ccc(/C=N/NC(=O)c2ccc(O)cc2)cc1 | 86.7 ± 5.1 |
| CCN(c1ccccc1)c1cc(=NC)n(C)c(C)n1 | 92.2 ± 1.3 |
| O=C1NC(=O)c2cc(Nc3ccc(F)cc3)c(Nc3ccc(F)cc3)cc21 | 86.353 ± 0.013 |
| CC(C)c1onc(-c2c(Cl)cccc2Cl)c1COc1ccc(/C=C/c2cccc(C(=O)O)c2)c(Cl)c1 | 96.2 ± 2.9 |
| OC[C@H]1NC[C@@H](O)[C@@H](O)[C@@H]1O [1-Deoxymannojirimycin hydrochloride] | 86.61 ± 0.073 |
| CCN(CC)CCCCC1CCN(CC(=O)N2c3ccccc3C(=O)Nc3cccnc32)CC1 | 89.2 ± 4.3 |

| SMILES | uninfected host cell viability [%] |
| --- | --- |
| CN(Cc1ccccc1)C(=O)[C@H](Cc1ccc2ccccc2c1)NC(=O)[C@@H]1CCCN1C(=O)Nc1ccccc1[N+](=O)[O-] | 87.6 ± 1.8 |
| COc1ccc(-c2nc(C(=O)N3CCN(C)CC3)sc2-c2ccc(OC)cc2)cc1 | 81.4 ± 4.7 |
| COc1ccc(C(=O)Nc2sc3c(c2C(N)=O)CCCC3)cc1OC | 80.1 ± 2.9 |
| CCCCc1nn(-c2ccccc2C(F)(F)F)c(=O)n1Cc1ccc(-c2ccccc2S(=O)(=O)NC(=O)c2sccc2C)cc1 | 84.8 ± 3.6 |
| Cc1cc(NC(=O)Nc2ccc(N(C)C)cc2)c2cc(F)cc(F)c2n1 | 85.86 ± 0.3 |
| O=c1[nH]nc(Sc2ncc([N+](=O)[O-])s2)n1-c1ccc2c(c1)OCCO2 | 99.61 ± 0.28 |
| CCC(=O)OCN1C(=O)C=CC1=O | 90.82 ± 0.35 |
| Cn1cc(C2=C(c3cn(CCCSC(=N)N)c4ccccc34)C(=O)NC2=O)c2ccccc21 [Ro 31-8220 mesylate] | 14.2 ± 0.54 |
| CN(C)CCCn1cc(C2=C(c3c[nH]c4ccccc34)C(=O)NC2=O)c2ccccc21 | 62.3 ± 1.5 |
| O/N=C/c1ccc(-c2ccc(O)c(F)c2)c(Cl)c1O | 91.86 ± 0.49 |
| CCCCC1CCC(c2nc(-c3ccncc3)no2)CC1 (configuration not stated) | 102 ± 3.9 |
| COc1ccc(NC(=O)c2ccc(-c3ccc(-c4noc(C)n4)cc3C)cc2)cc1N1CCN(C)CC1 | 70.2 ± 7.3 |
| Cc1c(C(=O)NN2CCOCC2)nn(-c2ccc(Cl)cc2Cl)c1-c1ccc(I)cc1 | 90.8 ± 2.4 |
| C=C1C(=O)O[C@@H]2/C=C(\C)CC/C=C(\C)CC[C@@H]12 [Costunolide] | 114 ± 2.7 |
| NC(N)=Nc1ccc(Cl)cc1 [4-Chlorophenylguanidine hydrochloride] | 87.3 ± 2.5 |
| CCCCN1CCC(CCC(=O)c2cc(Cl)c(N)cc2OC)CC1 | 85.2 ± 6.5 |
| CCOC(=O)c1c(C)[nH]c2ccc3c(c12)CN1CCc2cc(OC)ccc2C1O3 (configuration not stated) | 96.1 ± 2.8 |
| NC(=O)c1ccc(-c2nc(-c3ccccn3)c(-c3ccc4c(c3)OCO4)[nH]2)cc1 | 92.28 ± 0.26 |
| CCOC(=O)[C@@H](C)Oc1cccc2c(=O)n(CC(=O)Nc3ccc4c(c3)OCCO4)ccc12 | 84.7 ± 0.99 |
| NC(=O)CCCCn1ccc(NC(N)=NCC(F)(F)F)n1 | 85.9 ± 2.3 |
| CCC(=O)NC[C@H](Cc1ccc(OCCc2nc(-c3ccccc3)oc2C)cc1)N/C(C)=C\C(=O)c1ccc(C(F)(F)F)cc1 | 102 ± 1.4 |
